From PubChem BioAssay (Tox21)
Several values for one entry are separate records, joined by “and”; a condition that tells them apart may be missing. Identical values can stand only once. Results filed as inconclusive are left out. Entries that show only a call come without a potency. Where a structure was tested more than once in an assay, its records may differ in their call. Activity calls are given as the source filed them. Unless noted, calls follow the shape of the dose curve; as a rule, active = well fitted curve in the direction sought with a large enough effect in the repeat runs; inconclusive = weak or mixed curves; inactive = no such curve, though single readings can be large; an effect the other way counts as inactive or inconclusive.

Columns and labels:
[1] = qHTS assay to identify small molecule antagonists of the retinoid acid receptor (RAR) signaling pathway - cell viability counter screen (AID 1159551); also: nearly all actives have a fitted effect of over 35% in size; also: potency is read from the fitted curve at half-maximal effect
Procedure, shortened: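 C3RL4 cells were seeded overnight at 37 C, then treated with compounds plus 1 uM (final) retinol for 6 h at 37 C. Viability was read as ATP by CellTiter-Glo luminescence after 30 min at room temperature.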

[2] = qHTS assay to identify small molecule antagonists of the retinoic acid receptor (RAR) signaling pathway (AID 1159552; also: nearly all actives have a fitted effect of over 50% in size; also: potency is read from the fitted curve at half-maximal effect)
Procedure, shortened: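 Using a RARE-driven luciferase construct in C3RL4 cells, retinol at 1 uM final provided the agonist stimulus while compounds were co-applied. After 6 hours at 37 C, luminescence was recorded to flag inhibitors of retinol signaling.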

[3] = qHTS assay to identify small molecule agonists of the retinoic acid receptor (RAR) signaling pathway (AID 1159553); conditions: C3RL4 RARE luciferase reporter, agonist, 6 h; activation: at 73.3 µM (top of the series) unless noted; also: potency is read from the fitted curve at half-maximal effect
Procedure, shortened: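 C3RL4 cells carrying a RARE luciferase reporter were plated overnight at 37 C, then exposed to compounds in DMSO for 6 hr at 37 C and 5% CO2. Luminescence was read 30 min after luciferase reagent addition at room temperature.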

[4] = qHTS assay to identify small molecule antagonists of the estrogen related receptor (ERR) signaling pathway from Tox21 library - cell viability counter screen (AID 1224834); also: nearly all actives have a fitted effect of over 30% in size; also: potency is read from the fitted curve at half-maximal effect
Procedure, shortened: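 ERR reporter cells were plated 6 h before compound addition, then exposed to test compounds in DMSO for 17.5 h at 37 C. Viability was read as CellTiter-Fluor fluorescence after a 30-minute incubation at 37 C.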

[5] = target: Luciferin 4-monooxygenase (Photinus pyralis) (UniProt P08659); test: qHTS assay to identify small molecule inhibitors of firefly luciferase (AID 1224835); also: nearly all actives have a fitted effect of over 25% in size; also: potency is read from the fitted curve at half-maximal effect
Chain of Luciferin 4-monooxygenase (Photinus pyralis) (P08659 whole entry, looked up): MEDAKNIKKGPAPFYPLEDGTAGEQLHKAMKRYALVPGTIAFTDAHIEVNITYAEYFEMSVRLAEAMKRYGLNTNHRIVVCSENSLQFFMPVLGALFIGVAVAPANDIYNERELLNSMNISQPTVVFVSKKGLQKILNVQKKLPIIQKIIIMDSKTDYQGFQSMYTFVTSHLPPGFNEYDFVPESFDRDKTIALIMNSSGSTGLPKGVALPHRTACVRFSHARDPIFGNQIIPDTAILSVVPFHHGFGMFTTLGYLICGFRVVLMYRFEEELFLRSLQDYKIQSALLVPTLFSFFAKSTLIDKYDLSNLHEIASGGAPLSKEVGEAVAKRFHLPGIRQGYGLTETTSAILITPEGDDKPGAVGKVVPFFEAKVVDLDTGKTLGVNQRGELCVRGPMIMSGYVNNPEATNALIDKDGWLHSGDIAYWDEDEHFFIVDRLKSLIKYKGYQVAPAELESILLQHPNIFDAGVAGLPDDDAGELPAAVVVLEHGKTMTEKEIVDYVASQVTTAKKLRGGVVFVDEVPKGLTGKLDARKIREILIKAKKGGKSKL
Procedure, shortened: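 Inhibition of purified Photinus luciferase is measured by luminescence. Substrate levels (D-luciferin, ATP) sit at their KM values. Each compound is tested in a concentration series.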

[6] = qHTS assay to identify small molecule antagonists of the constitutive androstane receptor (CAR) signaling pathway - cell viability counter screen (AID 1224837); also: nearly all actives have a fitted effect of over 45% in size; also: potency is read from the fitted curve at half-maximal effect
Procedure, shortened: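 HepG2 cells stably expressing hCAR and a CYP2B6-2.2kb reporter were plated and pre-incubated 4 hr at 37 C/5% CO2, then given compounds at 15 concentrations plus 50 nM CITCO (final). After 23 hr, viability was read by CellTiter-Fluor fluorescence.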

[7] = target: Nuclear receptor subfamily 1 group I member 3 (Homo sapiens) (UniProt Q14994); test: qHTS assay to identify small molecule antagonists of the constitutive androstane receptor (CAR) signaling pathway (AID 1224838); also: nearly all actives have a fitted effect of over 40% in size; also: potency is read from the fitted curve at half-maximal effect
Chain of Nuclear receptor subfamily 1 group I member 3 (Homo sapiens) (Q14994 whole entry, looked up): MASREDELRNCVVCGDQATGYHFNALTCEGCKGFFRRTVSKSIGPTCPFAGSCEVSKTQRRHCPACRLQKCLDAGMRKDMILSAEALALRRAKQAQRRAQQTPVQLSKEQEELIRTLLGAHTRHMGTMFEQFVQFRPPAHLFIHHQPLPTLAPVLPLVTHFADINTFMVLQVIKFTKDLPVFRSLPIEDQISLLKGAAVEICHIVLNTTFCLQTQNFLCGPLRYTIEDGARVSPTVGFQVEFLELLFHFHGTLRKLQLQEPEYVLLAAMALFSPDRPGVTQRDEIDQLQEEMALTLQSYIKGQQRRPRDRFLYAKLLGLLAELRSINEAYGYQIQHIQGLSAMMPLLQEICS
Procedure, shortened: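 HepG2 cells stably co-transfected with hCAR and a CYP2B6-2.2kb luciferase reporter were seeded 4 h before compound addition at 15 concentrations. Cells were stimulated with 50 nM CITCO (final) for 24 h at 37 C; luciferase luminescence was then read.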

[8] = target: Nuclear receptor subfamily 1 group I member 3 (Homo sapiens) (UniProt Q14994); test: qHTS assay to identify small molecule agonists of the constitutive androstane receptor (CAR) signaling pathway (AID 1224839); also: nearly all actives have a fitted effect of over 15% in size; also: potency is read from the fitted curve at half-maximal effect;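 as to activation: HepG2 cells stably carrying human CAR and a CYP2B6 luciferase reporter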
Procedure, shortened: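 Using human hepatoma HepG2 cells engineered with hCAR and a CYP2B6-2.2kb reporter, 15-concentration compound series were incubated 24 h alongside PK11195 at 0.75 uM final, with luminescence quantified afterwards.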

[9] = qHTS assay to identify small molecule antagonists of the estrogen related receptor signaling pathway with the pleiotropic PPARgamma coactivator (PGC) from Tox21 10K library - cell viability counter screen (AID 1224840; active = well fitted cell-killing curve with a large enough effect in the repeat runs, not every such curve was filed as active; also: nearly all actives have a fitted effect of over 40% in size; also: potency is read from the fitted curve at half-maximal effect)
Procedure, shortened: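 PGC/ERR cells were seeded at 2,000 cells/well and left 6 hours at 37 C/5% CO2 before pin-tool addition of compounds in DMSO. After 17.5 hours at 37 C, CellTiter-Fluor was added and fluorescence read 30 minutes later.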

[10] = qHTS assay to identify small molecule agonists of the estrogen related receptor signaling pathway with the pleiotropic PPARgamma coactivator (PGC) from Tox21 10K library (AID 1224842); also: nearly all actives have a fitted effect of over 15% in size
Procedure, shortened: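 Luminescence from One-Glo (30 min, room temperature) measured after PGC/ERR cells had 18 h at 37 C with pinned compound (23 nL in DMSO). Cells had been seeded at 2,000 per well and pre-incubated 6 h.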

[11] = target: Thyrotropin receptor (Homo sapiens) (UniProt P16473); test: qHTS assay to identify small molecule agonists of the thyroid stimulating hormone receptor (TSHR) signaling pathway (AID 1224843; calls by dose curve; also: nearly all actives have a fitted effect of over 45% in size; also: potency is read from the fitted curve at half-maximal effect)
Chain of Thyrotropin receptor (Homo sapiens) (P16473 whole entry, looked up): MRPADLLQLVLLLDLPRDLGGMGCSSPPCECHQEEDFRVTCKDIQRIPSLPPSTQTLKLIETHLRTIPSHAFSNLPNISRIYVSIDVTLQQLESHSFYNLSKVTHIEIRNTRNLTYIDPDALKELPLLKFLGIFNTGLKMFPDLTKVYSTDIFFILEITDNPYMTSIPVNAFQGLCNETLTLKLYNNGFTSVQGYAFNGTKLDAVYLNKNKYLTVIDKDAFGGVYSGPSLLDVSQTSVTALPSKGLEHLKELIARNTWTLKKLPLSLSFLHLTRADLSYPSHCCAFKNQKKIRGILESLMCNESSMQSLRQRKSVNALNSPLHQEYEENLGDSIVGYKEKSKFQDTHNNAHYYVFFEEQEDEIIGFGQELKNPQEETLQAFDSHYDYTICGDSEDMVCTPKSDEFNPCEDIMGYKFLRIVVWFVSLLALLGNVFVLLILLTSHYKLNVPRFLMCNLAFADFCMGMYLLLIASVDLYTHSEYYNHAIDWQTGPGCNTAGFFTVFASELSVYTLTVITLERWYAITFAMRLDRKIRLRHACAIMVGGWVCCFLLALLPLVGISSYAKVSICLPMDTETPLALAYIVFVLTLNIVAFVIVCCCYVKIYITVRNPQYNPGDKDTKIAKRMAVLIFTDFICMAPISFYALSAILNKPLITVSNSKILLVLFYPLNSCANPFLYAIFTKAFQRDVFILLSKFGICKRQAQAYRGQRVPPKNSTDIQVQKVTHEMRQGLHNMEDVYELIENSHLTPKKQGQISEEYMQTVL
Procedure, shortened: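 Screening of the Tox21 10K collection used HEK293 cells engineered with TSHR at 800 cells per well. After a 30-min room-temperature compound exposure, HTRF cAMP reagents were added and fluorescence recorded 1 h later.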

[12] = qHTS assay to identify small molecule agonists of the hypoxia (HIF-1) signaling pathway - cell viability counter screen (AID 1224844; calls by dose curve; also: nearly all actives have a fitted effect of over 50% in size; also: potency is read from the fitted curve at half-maximal effect)
Procedure, shortened: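 HRE-bla ME-180 cells in medium with 0.5% dialyzed FBS were preincubated 5 hrs at 37C, exposed to compounds for 17 hrs, then viability was read as CellTiter-Glo luminescence after 30 min at room temperature, in the reporter wells.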

[13] = qHTS assay to identify small molecule agonists of the constitutive androstane receptor (CAR) signaling pathway - cell viability counter screen (AID 1224836); also: nearly all actives have a fitted effect of over 45% in size; also: potency is read from the fitted curve at half-maximal effect
Procedure, shortened: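 Multiplexed viability check: HepG2-CYP2B6-hCAR cells, 15-point compound dosing, 0.75 uM PK11195 final, 23 h at 37 C, CellTiter-Fluor fluorescence.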

[14] = qHTS assay to identify small molecule antagonists of the estrogen related receptor signaling pathway with the pleiotropic PPARgamma coactivator (PGC) from Tox21 10K library (AID 1224841; call rule not given here; also: actives are mostly falling curves and most rising ones were filed inactive; nearly all actives have a fitted effect of over 50% in size; also: potency is read from the fitted curve at half-maximal effect)
Procedure, shortened: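 PGC/ERR reporter cells were seeded at 2,000 cells/well and held 6 hours at 37 C/5% CO2 before pin-tool addition of compounds in DMSO. After 18 hours at 37 C, One-Glo was added and luminescence read after 30 minutes at room temperature.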

[15] = qHTS assay to identify small molecule antagonists of the estrogen related receptor (ERR) signaling pathway - cell viability counter screen (AID 1224818);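 also: viability measured after 17.5 h of compound exposure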
Procedure, shortened: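 ERR reporter cells plated 6 h at 37 C/5% CO2, then compounds in DMSO pin-transferred and incubated 17.5 h at 37 C. Viability read as CellTiter-Fluor fluorescence after 30 min at 37 C.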

[16] = qHTS assay to identify small molecule antagonists of the estrogen related receptor signaling pathway with the pleiotropic PPARgamma coactivator (PGC) cell viability counter screen (AID 1224822)
Procedure, shortened: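 PGC/ERR cells were seeded at 2,000 cells/well, rested 6 h at 37 C/5% CO2, then given compounds in DMSO by pin tool and incubated 17.5 h at 37 C. Viability came from CellTiter-Fluor fluorescence after 30 min.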

[17] = qHTS assay to identify small molecule antagonists of the estrogen related receptor (ERR) signaling pathway (AID 1224819;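 also: luminescence from an ERR-driven luciferase reporter measured with One-Glo reagent; nearly all actives have a fitted effect of over 50% in size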)
Procedure, shortened: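 ERR reporter cells were plated at 2,000 cells/well and left 6 h at 37 C/5% CO2 before pin-tool transfer of compounds in DMSO. After 18 h at 37 C, One-Glo was added and luminescence was read 30 min later at room temperature.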

[18] = qHTS assay to identify small molecule agonists of the estrogen related receptor (ERR) signaling pathway (AID 1224820)
Procedure, shortened: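 ERR reporter cell line (from NTP), 2,000 cells/well, incubated 6 h before compound addition, then 18 h at 37 C. Luminescence measured 30 min after One-Glo reagent at room temperature.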

[19] = tested on: estrogen-related receptor alpha (ERRalpha) with PGC-1alpha coactivator, human; test: qHTS assay to identify small molecule antagonists of the estrogen related receptor signaling pathway with the pleiotropic PPARgamma coactivator (PGC) (AID 1224821; calls by dose curve)
Procedure, shortened: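 PGC/ERR reporter cell line, plated 6 h before compound addition, then exposed 18 h at 37 °C. Luciferase activity read by luminescence 30 min after One-Glo addition; decrease indicates antagonism.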

[20] = qHTS assay to identify small molecule agonists of the estrogen related receptor signaling pathway with the pleiotropic PPARgamma coactivator (PGC) (AID 1224823)
Procedure, shortened: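 PGC/ERR reporter cells seeded 6 h, then exposed to compounds (23 nL in DMSO) for 18 h at 37 C. One-Glo luciferase luminescence read after 30 min at room temperature.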

Structure (SMILES) | Potency [1] | Potency [2] | Potency [3] | Potency [4] | Potency [5] | Potency [6] | Potency [7] | Potency [8] | Potency [9] | Potency [10] | Potency [11] | Potency [12] | Potency [13] | Potency [14] | outcome [15] | Potency [16] | Potency [17] | outcome [18] | Potency [19] | outcome [20]
S=c1[nH]c2ccccc2[nH]1 | inactive | inactive | inactive | inactive | inactive | inactive | 54.6 µM (active) and inactive | inactive | inactive | inactive | inactive | inactive |  |  |  |  |  |  |  | 
O=C1CCCO1 | inactive | inactive | inactive | inactive | inactive | inactive | inactive | inactive | inactive | inactive | inactive | inactive | inactive | inactive |  |  |  |  |  | 
C=CC(Cl)CCl (configuration not stated) | inactive | inactive | inactive | inactive | inactive | inactive | inactive | inactive | inactive |  | inactive | inactive | inactive |  |  |  |  |  |  | 
C[C@]12CCC(=O)C=C1CC[C@@H]1[C@@H]2CC[C@@]2(C)[C@H]1CC[C@]2(C)O | inactive | 43.6 µM (active) | inactive | inactive |  | inactive | inactive | inactive | inactive |  | inactive | inactive | inactive |  | inactive | inactive |  |  |  | 
COC(=O)Nc1nc2ccccc2[nH]1 | inactive | inactive | inactive | inactive | inactive | inactive | inactive |  | inactive |  | inactive | inactive | inactive |  |  |  |  |  |  | 
N#Cc1c(Cl)c(Cl)c(Cl)c(C#N)c1Cl | 37.8 µM (active) and 38.6 µM (active) | 3 µM (active) and 3.06 µM (active) | 847 nM (active) and 486 nM (active) | 7.55 µM (active) and 21.7 µM (active) | inactive | 15.1 µM (active) and 9.69 µM (active) | 5.34 µM (active) and 4.33 µM (active) | inactive | 4.24 µM (active) and 6.11 µM (active) |  | 2.68 µM (active) and 3.86 µM (active) | 3.03 µM (active) and 3.09 µM (active) | 26.8 µM (active) and 24.3 µM (active) |  |  |  |  |  |  | 
OC(c1ccc(Cl)cc1)(c1cncnc1)c1ccccc1Cl (configuration not stated) | inactive | 27.8 µM (active) and inactive | inactive | 27.8 µM (active) and 43.3 µM (active) | 81.1 µM (active) and inactive | 55.4 µM (active) | 62.2 µM (active) and inactive | inactive |  | inactive |  | inactive | inactive | 24.8 µM (active) and inactive |  |  |  |  |  | 
Oc1ccc(Cl)cc1Cc1ccccc1 | 55.1 µM (active) and inactive | 27.6 µM (active) and inactive | inactive |  | inactive | inactive | inactive | 31 µM (active) and inactive | inactive |  | inactive | 49.6 µM (active) and inactive |  |  | inactive | inactive |  |  |  | 
COP(=S)(OC)Oc1ccc(Sc2ccc(OP(=S)(OC)OC)cc2)cc1 | inactive | inactive | 61.1 µM (active) and inactive | inactive | 31.7 µM (active) and inactive | inactive | inactive | 61.1 µM (active) and inactive | inactive | inactive | inactive | inactive | inactive | inactive |  |  |  |  |  | 
Brc1ccc(Br)cc1 | inactive | inactive | inactive | inactive | inactive | inactive | inactive | inactive | inactive | inactive | inactive | inactive |  | inactive |  |  |  |  |  | 
Clc1cccc(Cl)c1 | inactive | inactive | inactive | inactive | inactive | inactive | inactive | inactive | inactive | inactive | inactive | inactive |  | inactive |  |  |  |  |  | 
c1ccc2c(c1)Nc1ccccc1S2 | inactive | inactive | inactive |  |  | inactive | inactive | 30.6 µM (active) | inactive | inactive |  | inactive |  | inactive | inactive | inactive | inactive | inactive | inactive | inactive
COP(=S)(OC)Oc1ccc(S(=O)(=O)N(C)C)cc1 | inactive | inactive | inactive | inactive | inactive | inactive | inactive | inactive | inactive | inactive | inactive | inactive | inactive | inactive |  |  |  |  |  | 
CS(=O)(=O)NC(=O)c1cc(Oc2ccc(C(F)(F)F)cc2Cl)ccc1[N+](=O)[O-] | inactive | inactive | inactive | inactive | inactive | inactive | inactive |  | inactive |  | inactive | inactive | inactive |  |  |  |  |  |  | 
O=[N+]([O-])/N=C1\NCCN1Cc1ccc(Cl)nc1 | inactive | inactive | inactive | inactive | inactive | inactive | inactive | inactive | inactive | inactive | inactive | inactive | inactive | inactive |  |  |  |  |  | 
Cn1c(-c2ccccc2)cc(-c2ccccc2)[n+]1C | inactive | inactive | inactive | inactive | inactive | inactive | inactive | inactive | inactive | inactive | inactive | inactive | inactive | 8.62 µM (active) and 27.3 µM (active) |  |  |  |  |  | 
